The results in this text go back to PubChem BioAssay (NCATS).

Test [1] in a line: Primary qHTS for small molecule stabilizers of the endoplasmic reticulum resident proteome: Secreted ER Calcium Modulated Protein (SERCaMP) assay (AID 1508630). Also: potency is read from the fitted curve at half-maximal effect. In outline:
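The SH-SY5Y reporter protocol was run at 3 concentrations up to 38.3 uM (primary) or 11 concentrations (follow-up): 16 h compound, 100 nM thapsigargin for 4 h, then extracellular luciferase luminescence.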

Test [2] can be described thus: A High-Content qHTS Against Drug Library for the Identification of Small Molecules that Inhibit DYT1 Early Onset Primary Dystonia-Associated Cell Pathology (AID 1645839; calls by dose curve; also: series mostly up to about 46 µM). In outline:
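High-content imaging quantified EGFP-TorsinA mislocalization in HEK293-derived cells inducibly expressing DYT1 mutant torsinA, after 48 h exposure to compound given together with tetracycline induction. Cell count served as a toxicity channel alongside %pathology.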
(In general: In qHTS, concentration-response curves come from the screen itself.)

Test [3] deals with Cytochrome P450 2D6 (Homo sapiens) (UniProt P10635). The experiment in a line: Cytochrome P450 family 2 subfamily D member 6 (CYP2D6) small molecule antagonists: luciferase biochemical (cell-free) qHTS assay (AID 1645840; active = well fitted curve in the direction sought with a large enough effect in the repeat runs; an effect the other way counts as inactive or inconclusive; also: nearly all actives have a fitted effect of over 55% in size; also: potency is read from the fitted curve at half-maximal effect). Summed up:
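P450-Glo CYP2D6 system: proluciferin substrate converted by enzyme to luciferin, read by luminescence proportional to activity. Enzyme-substrate mix with compound 10 min at room temperature, then NADPH regeneration 1 h before detection reagent.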

Test [4] concerns the target Cytochrome P450 2C9 (Homo sapiens) (UniProt P11712). Briefly: Cytochrome P450 family 2 subfamily C member 9 (CYP2C9) small molecule antagonists: luciferase biochemical (cell-free) qHTS assay (AID 1645842; active = well fitted curve in the direction sought with a large enough effect in the repeat runs; an effect the other way counts as inactive or inconclusive; also: nearly all actives have a fitted effect of over 55% in size; also: potency is read from the fitted curve at half-maximal effect). Summed up: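 P450-Glo CYP2C9 system: proluciferin substrate with enzyme in mix containing 0.4% BSA, 10 min at room temperature, then NADPH regeneration solution added and incubated 1 h at 37C. Detection reagent stopped reaction; luminescence read after 20 min as RLU.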

Another test concerns the target Papain (Carica papaya) (UniProt P00784). Briefly: Primary qHTS assay for inhibitors of the protease papain (AID 1645873).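 Also: papain turnover of Z-FR-AMC read as the AMC fluorescence gain over 10 min.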 Also: potency is read from the fitted curve at half-maximal effect.

Inconclusive results are not listed. A call without a number means that no potency is given here. Calls of active or inactive are those of the source. Unless noted, calls follow the shape of the dose curve; as a rule, active = well fitted curve in the direction sought with a large enough effect; inconclusive = small, poorly fitted or top-dose-only effect, or another doubt; inactive = no such curve, though single readings can be large; an effect the other way counts as inactive or inconclusive.

Sequence of Cytochrome P450 2C9 (Homo sapiens) (P11712 whole entry, looked up): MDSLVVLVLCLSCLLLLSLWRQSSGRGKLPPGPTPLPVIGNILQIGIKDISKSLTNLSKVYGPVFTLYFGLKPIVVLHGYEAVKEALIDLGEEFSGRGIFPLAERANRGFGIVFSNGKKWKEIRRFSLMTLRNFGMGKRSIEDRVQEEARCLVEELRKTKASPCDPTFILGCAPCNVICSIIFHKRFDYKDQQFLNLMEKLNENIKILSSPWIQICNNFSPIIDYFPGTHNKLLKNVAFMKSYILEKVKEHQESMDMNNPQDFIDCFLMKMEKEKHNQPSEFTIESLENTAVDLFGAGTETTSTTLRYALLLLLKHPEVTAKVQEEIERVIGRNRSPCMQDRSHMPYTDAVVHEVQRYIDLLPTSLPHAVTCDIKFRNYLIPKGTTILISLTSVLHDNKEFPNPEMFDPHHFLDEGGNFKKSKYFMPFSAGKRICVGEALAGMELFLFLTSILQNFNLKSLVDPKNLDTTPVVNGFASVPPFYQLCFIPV
Sequence of Papain (Carica papaya) (P00784 whole entry, looked up): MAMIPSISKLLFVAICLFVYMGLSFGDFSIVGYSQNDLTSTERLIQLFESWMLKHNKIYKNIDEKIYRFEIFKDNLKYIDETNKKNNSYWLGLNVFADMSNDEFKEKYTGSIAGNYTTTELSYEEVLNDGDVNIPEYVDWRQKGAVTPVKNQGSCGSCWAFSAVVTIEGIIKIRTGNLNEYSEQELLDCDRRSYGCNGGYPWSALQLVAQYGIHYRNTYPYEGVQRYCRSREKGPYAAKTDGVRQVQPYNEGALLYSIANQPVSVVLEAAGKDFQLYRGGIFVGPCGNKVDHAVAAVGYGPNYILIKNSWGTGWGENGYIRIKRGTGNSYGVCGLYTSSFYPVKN
Sequence of Cytochrome P450 2D6 (Homo sapiens) (P10635 whole entry, looked up): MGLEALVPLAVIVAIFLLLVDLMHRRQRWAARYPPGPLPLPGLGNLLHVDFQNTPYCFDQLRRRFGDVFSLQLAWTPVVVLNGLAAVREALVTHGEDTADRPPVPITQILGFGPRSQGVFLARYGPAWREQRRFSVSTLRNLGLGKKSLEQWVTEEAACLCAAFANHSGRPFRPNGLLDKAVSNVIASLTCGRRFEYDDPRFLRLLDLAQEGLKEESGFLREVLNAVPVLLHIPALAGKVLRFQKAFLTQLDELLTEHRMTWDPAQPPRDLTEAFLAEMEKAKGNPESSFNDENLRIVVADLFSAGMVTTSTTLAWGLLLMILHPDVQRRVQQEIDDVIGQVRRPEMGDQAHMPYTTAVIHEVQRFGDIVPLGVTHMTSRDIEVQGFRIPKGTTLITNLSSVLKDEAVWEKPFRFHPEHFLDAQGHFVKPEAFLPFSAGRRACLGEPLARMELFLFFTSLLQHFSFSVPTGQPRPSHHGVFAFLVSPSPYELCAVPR

Regarding `CN(C)CCCO[C@@H]1[C@H]2OC(C)(C)O[C@H]2O[C@@H]1[C@H](O)CO`, the Potency result in test [1] is “inactive”.

For the compound `CCCCCCCCCCCCCCCC(=O)NCC(COP(=O)([O-])OCC[N+](C)(C)C)OCC` (stereo not drawn), in test [1], the Potency entry was “inactive”.

Regarding `Ic1ccc(N2CCN(Cc3c[nH]c4ncccc34)CC2)cc1`, the Potency entry in test [1] is “inactive”.

On to `Nc1ccc(O)c(C(=O)O)c1`, for which the Potency result in test [1], in test [2], in test [3] and in test [4] was “inactive” each time.

As to `O=C(O)[C@@H]1C[C@@H](C(=O)O)N1`, in test [1], the Potency entry was “inactive”.

On to `NC(=S)NCCC[C@H](N)C(=O)O`, for which, in test [1], the Potency entry was “inactive”.

Turning to `Cc1ccccc1CNc1ncnc2c1ncn2C1OC(CO)C(O)C1O` (stereo not drawn), in test [1], the Potency result is “inactive”.

Consider `CCCCCCCCCCCCCCCCCC(=O)NCC(COP(=O)([O-])OCC[N+](C)(C)C)OCC` (stereo not drawn), for which, in test [1], the Potency result was “inactive”.

`COc1ccnc2c1CCCCC2S(=O)c1nc2ccccc2[nH]1` (stereo not drawn): the Potency entry in test [1] and in test [2] was “inactive” in each case. The Potency in test [3] is 0.347 µM (active); in test [4], 9.77 µM (active).

Consider `CO/S(=N\S(=O)(=O)c1ccc(Cl)cc1)c1ccc([N+](=O)[O-])cc1` (stereo not drawn), for which the Potency entry in test [1] is “inactive”.

Regarding `Oc1cc(O)cc(/C=C/c2ccc(O)c(O)c2)c1`, the Potency with Papain (Carica papaya) was 22.4 µM (active).

For `CC1(C)S[C@@H]2[C@H](NC(=O)[C@H](N)c3ccccc3)C(=O)N2[C@H]1C(=O)O`, the Potency entry in test [2] and in test [3] was “inactive” in each case.

For `Nc1ccn([C@@H]2O[C@H](CO)[C@@H](O)[C@@H]2O)c(=O)n1`, the Potency entry with Papain (Carica papaya) is “inactive”.

Take `COc1ccc(Br)cc1S(=O)(=O)NC(=O)/C=C/c1ccccc1Cc1ccc2ccccc2c1`: the Potency result with Papain (Carica papaya) is “inactive”.

Regarding `Cn1c(=O)c2[nH]c(-c3ccccc3)nc2n(C)c1=O`, the Potency entry (in test [1]; with Papain (Carica papaya)) was “inactive” in each case.

Regarding `CCCCCCCCCCCCCCCCCC(=O)O`, the Potency result in test [2] is “inactive”.

Take `C#C[C@]1(O)CC[C@H]2[C@@H]3CCC4=Cc5oncc5CC4(C)[C@H]3CCC21C` (stereo partly drawn): the Potency result (in test [1]; with Papain (Carica papaya)) was “inactive” throughout.

On to `CN1CCc2ccccc2Cc2[nH]c3ccccc3c2CC1`, for which the Potency result (in test [1]; with Papain (Carica papaya)) was “inactive” each time.

As to `CN(C)CCC(c1ccc(Cl)cc1)c1ccccn1` (stereo not drawn), the Potency result (in test [1]; with Papain (Carica papaya)) was “inactive” each time.

In the case of `CCOC(=O)C1=C(C)NC(C)=C(C(=O)OCC)C1c1c(F)c(F)c(F)c(F)c1F`, the Potency result in test [1] was “inactive”. For the same compound, the Potency with Papain (Carica papaya) was 25.1 µM (active).

Turning to `NCCCCC(=O)O`, the Potency result (in test [1]; with Papain (Carica papaya)) was “inactive” throughout.

Regarding `CC(C)NC[C@@H](O)c1ccc(O)c(O)c1`, the Potency result in the test with Papain (Carica papaya) was “inactive”.

In the case of `c1ccc(-c2ccccn2)nc1`, the Potency result (in test [1]; with Papain (Carica papaya)) was “inactive” throughout.

As for `O=C(CS)Nc1ccccc1`, the Potency result in test [1] is “inactive”. For the same compound, the Potency in test [4] was 4.9 µM (active).

On to `COc1cc(SC)ccc1C(=O)N1CCC(Cc2ccccc2)CC1`, for which the Potency result (in test [1]; with Papain (Carica papaya)) was “inactive” throughout.

For the compound `O=C(O)CCCC[C@@H]1CCSS1`, the Potency entry (in test [1]; with Papain (Carica papaya)) was “inactive” throughout.

Consider `CCOC(=O)N1CCN(/[N+]([O-])=N/Oc2ccc([N+](=O)[O-])cc2[N+](=O)[O-])CC1`, for which the Potency entry (in test [1]; in the test with Papain (Carica papaya)) was “inactive” throughout.

In the case of `CN1C2CC(OC(=O)[C@H](CO)c3ccccc3)CC1C1OC12` (stereo partly drawn), the Potency result in the test with Papain (Carica papaya) is “inactive”.

`C=CCN1C(=O)C(CC(C)C)NC1=S` (stereo not drawn): in test [4], the Potency was 23.9 µM (active).

Regarding `O=c1[nH]c2cc([N+](=O)[O-])c([N+](=O)[O-])cc2[nH]c1=O`, the Potency result (in test [1]; in the test with Papain (Carica papaya)) was “inactive” throughout.

`CNCC[C@H](Oc1ccc(C(F)(F)F)cc1)c1ccccc1`: the Potency entry (in test [1]; with Papain (Carica papaya)) was “inactive” in each case.

In the case of `CN(C)c1ccc(C(=C2C=CC(=[N+](C)C)C=C2)c2ccccc2)cc1`, the Potency in test [3] was 8.71 µM (active).

Regarding `O=C1NC(=O)/C(=C/c2ccc3nccnc3c2)S1`, the Potency result with Papain (Carica papaya) is “inactive”.

Take `Nc1ccc(O)c([N+](=O)[O-])c1`: the Potency entry in test [2] was “inactive”. Besides, the Potency in test [3] was 32.9 µM (active); in test [4], 21.8 µM (active).

Regarding `O=c1[nH]c2cc(C(F)(F)F)ccc2n1-c1cc(C(F)(F)F)ccc1O`, the Potency result (in test [1]; with Papain (Carica papaya)) was “inactive” in each case.

For `N[C@@H](CC(=O)O)C(=O)O`, the Potency entry (in test [1]; with Papain (Carica papaya)) was “inactive” throughout.

Consider `O=C(CCCCCN1CCN(c2ccccc2-c2ccccc2)CC1)NC1CCCc2ccccc21` (stereo not drawn), for which, in the test with Papain (Carica papaya), the Potency result was “inactive”.

As to `CC(C)Cc1ccc([C@H](C)C(=O)O)cc1`, the Potency entry (in test [1]; with Papain (Carica papaya)) was “inactive” in each case.

Consider `Brc1c(Br)c(Br)c2n[nH]nc2c1Br`, for which the Potency result (in test [1]; with Papain (Carica papaya)) was “inactive” each time.

For `O=C(Nc1cccc(C(=O)Nc2ccc(S(=O)(=O)O)c3cc(S(=O)(=O)O)cc(S(=O)(=O)O)c23)c1)Nc1cccc(C(=O)Nc2ccc(S(=O)(=O)O)c3cc(S(=O)(=O)O)cc(S(=O)(=O)O)c23)c1`, in test [1], the Potency entry was “inactive”. The Potency with Papain (Carica papaya) was 3.16 µM (active).

In the case of `C[S+](CC[C@H](N)C(=O)O)C[C@H]1O[C@@H](n2cnc3c(N)ncnc32)[C@H](O)[C@@H]1O` (stereo partly drawn), the Potency result in test [3] is “inactive”.

Consider `O=C1C(SCCO)=C(SCCO)C(=O)c2ccccc21`, for which the Potency in test [1] was 25.1 µM (active). In addition, the Potency entry with Papain (Carica papaya) is “inactive”.

For `O=C1NC(=O)c2c1c(-c1ccccc1)cc1[nH]c3ccc(O)cc3c21`, the Potency entry (in test [1]; in the test with Papain (Carica papaya)) was “inactive” throughout.

Turning to `NO`, the Potency result (in test [1]; with Papain (Carica papaya)) was “inactive” throughout.

Turning to `O=Cc1ccc(O)c(O)c1O`, the Potency entry in test [2], in test [3] and in test [4] was “inactive” each time.

In the case of `CCC(CO)Nc1nc(NCc2ccccc2)c2ncn(C(C)C)c2n1` (stereo not drawn), the Potency entry in the test with Papain (Carica papaya) is “inactive”.
